Measurements from PubChem BioAssay.
Calls of active or inactive are those of the source. Cut-off read from the data, not from the text of the source, unless noted: active = inhibition above about 80%; inactive = the rest.

Experiments:
[1] = growth inhibition, single agent or in combination, cell-based, chromothripsis tumors, cisplatin or BGB combos (AID 1671449); settings: LFS_MB_P medulloblastoma cells;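 note: cells exposed for 96 hours; 0% = vehicle DMSO and 100% = killing by high DMSO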
[2] = growth inhibition, single agent and combos, cell-based, chromothripsis tumors, cisplatin or BGB combos (AID 1671450); settings: HDN33 neuroblastoma cells, stronger effect = higher value;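 note: cells exposed to compound for four days; 0% = vehicle DMSO and 100% = cell killing by high DMSO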
[3] = growth inhibition, single agents and combos, ICB984, cell-based, cisplatin or BGB combos, synergistic combos for chromothripsis tumors (AID 1671451; call rule not given here;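 note: cells exposed for 96 hours before readout; 0% = vehicle DMSO and 100% = killing by high DMSO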); settings: ICB984 medulloblastoma cells, drug combinations, stronger effect = higher value
[4] = growth inhibition, single agents and combos, LFS_MB_1R, cell-based, cisplatin or BGB combos, synergistic combos for chromothripsis tumors (AID 1671452); settings: LFS_MB_1R medulloblastoma cells, stronger effect = higher value;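 note: cells exposed for 96 hours before readout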
[5] = growth inhibition, single agents and combos, HTB85, cell-based, BGB or cisplatin IC20 combos, synergistic combos for chromothripsis tumors (AID 1671453); settings: HTB85 osteosarcoma cells, drug combinations, stronger effect = higher value;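 note: cells exposed for 96 hours before readout; 0% = vehicle DMSO and 100% = high DMSO killing control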
[6] = growth inhibition, single agents and combos, CRL2098, cell-based, BGB or cisplatin IC20 combos, synergistic combos for chromothripsis tumors (AID 1671454); settings: CRL2098 osteosarcoma cells, drug combinations, stronger effect = higher value;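 note: cells exposed for 96 h before readout; 0% = vehicle DMSO and 100% = killing by high DMSO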
[7] = growth inhibition, single agents and combos, HD-MB03, cell-based, BGB or cisplatin IC20 combos, synergistic combos for chromothripsis tumors (AID 1671455; in the data active = inhibition above about 83%;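 note: 0% = vehicle DMSO and 100% = high DMSO as cytotoxic control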); settings: HD-MB03 medulloblastoma cells, stronger effect = higher value
[8] = growth inhibition, single agents and combos, UWB1.289, cell-based, BGB or cisplatin combos, synergistic combos for chromothripsis tumors (AID 1671456); settings: UWB1.289 ovarian carcinoma cells, stronger effect = higher value;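 note: cells exposed to compound for four days; 0% = vehicle DMSO and 100% = killing by high DMSO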
[9] = growth inhibition, single agents and combos, LFS_MB_2R, cell-based, cisplatin combos, synergistic combos for chromothripsis tumors (AID 1671457); settings: LFS_MB_2R medulloblastoma cells, stronger effect = higher value;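 note: cells exposed to compound for four days before readout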
[10] = growth inhibition, MDA-MB-436, cell-based, BGB or cisplatin combos, synergistic combos for chromothripsis tumors (AID 1671458; call rule not given here;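 note: cells exposed for 96 hours; 0% = vehicle DMSO and 100% = killing by high DMSO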); settings: MDA-MB-436 breast carcinoma growth inhibition, drug combinations, stronger effect = higher value
[11] = UWB1.289_BRCA1 ovarian cancer growth, cell-based, BGB or cisplatin combinations (AID 1671459); settings: UWB1.289 BRCA1 ovarian carcinoma, drug combinations, stronger effect = higher value
[12] = drug combination toxicity in non-malignant astrocytes – cell-based, BGB or cisplatin IC20 combos, cytotoxicity control for chromothriptic childhood tumor combination screen (AID 1671460); settings: Human astrocytes, viability inhibition, drug combinations, at 0.5 µM, stronger effect = higher value;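 note: cells exposed to compounds for 96 hours before viability readout; 0% = vehicle and 100% = killing control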
[13] = BT084 cell growth, single and combined drugs, ICGC_MB145, cisplatin and BGB IC40 combos (AID 1671461); settings: BT084 medulloblastoma cells, drug combinations, stronger effect = higher value;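 note: cells exposed to drugs for 96 hours; 0% = vehicle DMSO and 100% = high DMSO full killing control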
[14] = RCMB18 cell growth, single agent and combined, cisplatin and BGB IC40 combos (AID 1671462); settings: RCMB18 medulloblastoma cells, stronger effect = higher value;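 note: cells exposed to compound for four days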
[15] = CRL1545 cell growth, single agent and combined, cisplatin and BGB IC20 combos (AID 1671464); settings: CRL1545 osteosarcoma cells, stronger effect = higher value;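 note: cells exposed to compound for 96 hours before readout; 0% = vehicle DMSO and 100% = high DMSO killing control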
[16] = at 0.5 µM, stronger effect = higher value
[17] = measured here: combination with BGB IC20, at 0.005 µM
[18] = measured here: combination with BGB IC40, at 0.005 µM
[19] = measured here: combination with BGB IC40, at 0.05 µM
[20] = measured here: combination with cisplatin, at 0.5 µM, stronger effect = higher value
[21] = measured here: combination with cisplatin, at 5 µM, stronger effect = higher value
[22] = measured here: with BGB IC20 combination, at 0.5 µM
[23] = measured here: with cisplatin IC20 combination, at 0.5 µM
[24] = measured here: 5 uM single agent, at 5 µM
[25] = measured here: combination with cisplatin, at 0.5 µM
[26] = measured here: combination with cisplatin, at 5 µM
[27] = measured here: with BGB IC20, at 0.5 µM
[28] = measured here: with BGB IC20, at 5 µM
[29] = measured here: with cisplatin IC20, at 0.5 µM
[30] = measured here: with cisplatin IC20, at 5 µM
[31] = measured here: combination with BGB at IC20, at 0.5 µM
[32] = measured here: combination with cisplatin at IC20, at 0.5 µM
[33] = measured here: combo with BGB at IC20, at 0.5 µM
[34] = measured here: combo with cisplatin at IC20, at 0.5 µM
[35] = measured here: inhibition with BGB combination, at 0.05 µM
[36] = measured here: inhibition with cisplatin combination, at 0.05 µM
[37] = measured here: BGB combination, at 0.5 µM
[38] = measured here: BGB combination, at 5 µM
[39] = measured here: cisplatin combination, at 0.5 µM
[40] = measured here: cisplatin combination, at 5 µM
[41] = BGB combination, concentration series, at 5 µM
[42] = cisplatin combination, concentration series, at 5 µM
[43] = measured here: combo with BGB IC20
[44] = measured here: combo with cisplatin IC20
[45] = cisplatin combination, at 0.5 µM
[46] = measured here: BGB IC40 combination 0.05 uM, at 0.05 µM

SMILES: CC1CNC(=O)NC1=O (stereo not drawn)
- inhibition [1, 16]: -30.6% (inactive)
- inhibition [1, 17]: -22%
- inhibition [1, 18]: -7.63%
- inhibition [1, 19]: -15.7%
- inhibition [1, 20]: -39.2%
- inhibition [1, 21]: -13.3%
- inhibition ([2]; BGB combo, at 5 µM): -40.2%
- inhibition ([2]; at 0.5 µM): -17.3% (inactive)
- inhibition ([2]; cisplatin combo, at 5 µM): -24%
- inhibition [2, 22]: -4.75%
- inhibition [2, 23]: -15.4%
- inhibition ([2]; single agent, at 5 µM): 2.08%
- inhibition ([3]; BGB IC20 combo, at 0.005 µM): -33.2%
- inhibition ([3]; BGB IC40 combo, at 0.005 µM): -36.3%
- inhibition ([3]; BGB IC40 combo, at 0.05 µM): -20.7%
- inhibition ([3]; at 0.5 µM): -43.5% (inactive)
- inhibition ([3]; cisplatin combo, at 0.05 µM): -20.7%
- inhibition ([3]; cisplatin combo, at 0.5 µM): -62.7%
- inhibition ([3]; cisplatin combo, at 5 µM): -40.7%
- inhibition [3, 24]: -37.5%
- inhibition ([4]; at 0.5 µM): -30.6% (inactive)
- inhibition [4, 19]: -35.2%
- inhibition [4, 25]: 5.53%
- inhibition [4, 26]: 23.2%
- inhibition ([5]; at 0.5 µM): -31.7% (inactive)
- inhibition [5, 27]: -55.6%
- inhibition [5, 28]: -9.18%
- inhibition [5, 29]: -36.4%
- inhibition [5, 30]: -7.78%
- inhibition ([5]; single agent, at 5 µM): -19.6%
- inhibition ([6]; at 0.5 µM): -81.6% (inactive)
- inhibition [6, 31]: -71.8%
- inhibition [6, 32]: -130%
- inhibition ([7]; at 0.5 µM): 7.56% (inactive)
- inhibition [7, 33]: 12%
- inhibition [7, 34]: 16.9%
- inhibition ([8]; at 0.5 µM): -15.4% (inactive)
- inhibition [8, 35]: -40%
- inhibition [8, 36]: -20.8%
- inhibition ([9]; at 0.5 µM): -25.2% (inactive)
- inhibition [9, 25]: -28%
- inhibition [9, 26]: -26.8%
- inhibition ([10]; at 0.5 µM): -18.9% (inactive)
- inhibition [10, 37]: -18.5%
- inhibition [10, 38]: -17.9%
- inhibition [10, 39]: -32%
- inhibition [10, 40]: -4.6%
- inhibition [11, 41]: 1.37%
- inhibition ([11]; at 0.5 µM): -11% (inactive)
- inhibition [11, 42]: 10.9%
- inhibition [12]: 12.2% (inactive)
- inhibition [12, 43]: 9.11%
- inhibition [12, 44]: 12%
- inhibition ([13]; at 0.5 µM): -12.5% (inactive)
- inhibition [13, 45]: -19.5%
- inhibition ([13]; cisplatin combination, at 5 µM): -47.1%
- inhibition [13, 46]: -27%
- inhibition ([13]; single agent, at 5 µM): -16.6%
- inhibition ([14]; at 0.5 µM): -12% (inactive)
- inhibition ([14]; cisplatin combo, at 5 µM): -15.1%
- inhibition ([14]; measured here: BGB IC40 combination, at 0.05 µM): -20.6%
- inhibition [14, 25]: -13.2%
- inhibition ([14]; single agent, at 5 µM): -49.2%
- inhibition ([15]; at 0.5 µM): -21.8% (inactive)
- inhibition [15, 22]: -10.4%
- inhibition [15, 23]: -27.5%
- inhibition ([15]; single agent, at 0.05 µM): 3.21%
- inhibition ([15]; single agent, at 5 µM): -10.2%

SMILES: C=C(NC(=O)C(=C)NC(=O)c1csc(C2=NC3c4csc(n4)C4NC(=O)c5csc(n5)C(C(C)(O)C(C)O)NC(=O)C5CSC(=N5)/C(=C/C)NC(=O)C(C(C)O)NC(=O)c5csc(n5)C3(CC2)NC(=O)C(C)NC(=O)C(=C)NC(=O)C(C)NC(=O)C(C(C)CC)NC2C=Cc3c(C(C)O)cc(nc3C2O)C(=O)OC4C)n1)C(N)=O (stereo not drawn)
- inhibition [1, 16]: -22.9% (inactive)
- inhibition [1, 17]: -22.9%
- inhibition [1, 18]: -22.6%
- inhibition [1, 19]: -22%
- inhibition [1, 20]: -25.6%
- inhibition [1, 21]: 114%
- inhibition ([2]; BGB combo, at 5 µM): 99.7%
- inhibition ([2]; at 0.5 µM): -22.8% (inactive)
- inhibition ([2]; cisplatin combo, at 5 µM): 99.7%
- inhibition [2, 22]: -25.3%
- inhibition [2, 23]: -12.8%
- inhibition ([2]; single agent, at 5 µM): 99.8%
- inhibition ([3]; BGB IC20 combo, at 0.005 µM): 7.79%
- inhibition ([3]; BGB IC40 combo, at 0.005 µM): -7.37%
- inhibition ([3]; BGB IC40 combo, at 0.05 µM): 95.2%
- inhibition ([3]; at 0.5 µM): -28.5% (inactive)
- inhibition ([3]; cisplatin combo, at 0.05 µM): 95%
- inhibition ([3]; cisplatin combo, at 0.5 µM): -29.7%
- inhibition ([3]; cisplatin combo, at 5 µM): -54.9%
- inhibition [3, 24]: -28.7%
- inhibition ([4]; at 0.5 µM): -38.7% (inactive)
- inhibition [4, 19]: -31%
- inhibition [4, 25]: -9.9%
- inhibition [4, 26]: 100%
- inhibition ([5]; at 0.5 µM): 11.5% (inactive)
- inhibition [5, 27]: 1.15%
- inhibition [5, 28]: 70.9%
- inhibition [5, 29]: -4.79%
- inhibition [5, 30]: 86.9%
- inhibition ([5]; single agent, at 5 µM): 98.8%
- inhibition ([6]; at 0.5 µM): -6.59% (inactive)
- inhibition [6, 31]: 7.69%
- inhibition [6, 32]: -29.4%
- inhibition ([7]; at 0.5 µM): 2.14% (inactive)
- inhibition [7, 33]: 13.1%
- inhibition [7, 34]: -39.1%
- inhibition ([8]; at 0.5 µM): -0.91% (inactive)
- inhibition [8, 35]: -20.4%
- inhibition [8, 36]: -15.4%
- inhibition ([9]; at 0.5 µM): -37% (inactive)
- inhibition [9, 25]: -29.7%
- inhibition [9, 26]: 104%
- inhibition ([10]; at 0.5 µM): 16.8% (inactive)
- inhibition [10, 37]: 16.2%
- inhibition [10, 38]: 90.8%
- inhibition [10, 39]: 25.6%
- inhibition [10, 40]: 94.8%
- inhibition [11, 41]: 97.5%
- inhibition ([11]; at 0.5 µM): 2.16% (inactive)
- inhibition [11, 42]: 94.4%
- inhibition [12]: -36.8% (inactive)
- inhibition [12, 43]: -24.8%
- inhibition [12, 44]: -63.7%
- inhibition ([13]; at 0.5 µM): 13.8% (inactive)
- inhibition [13, 45]: 15.3%
- inhibition ([13]; cisplatin combination, at 5 µM): 91.8%
- inhibition [13, 46]: -3.57%
- inhibition ([13]; single agent, at 5 µM): 104%
- inhibition ([14]; at 0.5 µM): -9.28% (inactive)
- inhibition ([14]; cisplatin combo, at 5 µM): 96.8%
